This note sets out measurements from the supplement of paper PMC13380429.

A number with no mark means an inactive call.

The test deals with Vero E6 infected with SARS-CoV-2. Nature of the test: inhibition of SARS-CoV-2 cytopathic effect; higher = more antiviral protection, active = above 15. The note with it: 48 h.

For the molecule `Cc1cccc(C)c1NC(=O)CN1CCCCCC1` [pincainide], the “inhibition of SARS-CoV-2 cytopathic effect” value (“inhibition” for short) reads like this: (1 nM) -3.17%; (8.33 nM) -5.99%; (100 nM) -2.63%; (833.33 nM) -1.95%; (10000 nM) 0.04%.
For `CN1CCN(c2nc(C3=C(c4c[nH]c5ccccc45)C(=O)NC3=O)c3ccccc3n2)CC1` [sotrastaurin], in that order: 0.12%, 1.74%, -0.57%, -1.82% and 4.89%.
For `CC(C)c1cc(-c2n[nH]c(=O)n2-c2ccc3c(ccn3C)c2)c(O)cc1O` [ganetespib], in that order: -2.33%, -3.79%, -1.43%, -1.16% and -7.9%.
In the same order, the values of `COc1ccc(O)cc1` [mequinol] are 2.15%, -1.51%, 2.67%, 1.18% and 2.53%.
In the case of `COc1cc(/C=C/C(N)=O)cc(OC)c1OC` [cintriamide], the “inhibition” value is -2.6% (1 nM); 1.17% (8.33 nM); -4.56% (100 nM); 2.97% (833.33 nM); 2.84% (10000 nM).
In the same order, the values of `C[C@@H]1C[C@H]2[C@@H]3CCC4=CC(=O)C=C[C@]4(C)[C@@]3(F)[C@@H](O)C[C@]2(C)[C@@]1(O)C(=O)COP(=O)(O)O` are -1.27%, 0.18%, -1.45%, -3.81% and 0.77%.
For `C[N+](C)(C)CCOP(=O)(O)OC[C@H](O)CO` [choline-alfoscerate], in that order: -1.69%, -1.94%, -3.48%, -1.31% and -2.46%.
Take `CCn1cc(-c2ccnc3[nH]c(-c4cccc(CN(C)C)c4)cc23)c(-c2ccc(NC(=O)N(C)C)cc2)n1`: the “inhibition” value is 0.02% (1 nM); -2.56% (8.33 nM); -1.67% (100 nM); -3.22% (833.33 nM); 1.16% (10000 nM).
For `CCCCC[C@H](O)/C=C/[C@H]1[C@H](O)CC(=O)[C@@H]1C/C=C\CCCC(=O)O` [dinoprostone], in that order: -2.72%, 0.16%, -4.2%, 0.3% and 0.05%.
For `CC[C@@H](C(=O)[C@@H](C)[C@@H](O)[C@H](C)[C@@H]1O[C@@H]([C@@H](CC)C(=O)O)CC[C@@H]1C)[C@H]1O[C@]2(C=C[C@@H](O)[C@]3(CC[C@@](C)([C@H]4CC[C@](O)(CC)[C@H](C)O4)O3)O2)[C@H](C)C[C@@H]1C` [Salinomycin (Procoxacin)], in that order: -2.73%, 0.16%, 4.82%, 50.9% (active) and 57% (active).
Regarding `Cc1oc2ccccc2c1CNC(=O)NCc1cccs1`, the “inhibition” value (1 nM) is -0.41%; the “inhibition” value (8.33 nM) was 1.63%; the “inhibition” value (100 nM) was 0.18%; the “inhibition” value (833.33 nM) is -0.46%; the “inhibition” value (10000 nM) was 3.09%.
For `C=CC[C@]1(O)CC[C@H]2[C@@H]3CCC4=CCCC[C@@H]4[C@H]3CC[C@@]21C` [allylestrenol], in that order: -1.01%, -2.16%, 1.52%, 1.07% and 1.75%.
On to `CC(Cc1ccccc1)NCCC(c1ccccc1)c1ccccc1` (stereo not given) [prenylamine], for which the “inhibition” value runs as follows: (1 nM) 1.32%; (8.33 nM) -1.92%; (100 nM) -0.65%; (833.33 nM) -1.29%; (10000 nM) 23.1% (active).
For `CCCCCCCCCCCCCCOC(=O)c1cccnc1` [myristyl-nicotinate], in that order: 0.94%, 2.86%, 0.68%, 1.76% and 1.2%.
For `Nc1nc2[nH]cc(CCc3ccc(C(=O)N[C@@H](CCC(=O)O)C(=O)O)cc3)c2c(=O)[nH]1` [pemetrexed], in that order: -1.03%, 0.64%, 1.39%, -2.48% and -1.3%.
Turning to `N[C@@H]1[C@H]2CN(c3nc4c(cc3F)c(=O)c(C(=O)O)cn4-c3ccc(F)cc3F)C[C@@H]12` [trovafloxacin], the “inhibition” value is, setting by setting: (1 nM) -8.03%; (8.33 nM) -6.09%; (100 nM) -4.83%; (833.33 nM) -0.82%; (10000 nM) -1.33%.
For `COC(=O)Nc1nc2cc(C(=O)c3ccccc3)ccc2[nH]1` [mebendazole], in that order: -1.33%, 0.93%, -0.07%, 0.95% and 0.89%.
In the same order, the values of `OC[C@@H](O)[C@@H](O)CO` [erythritol] are -0.84%, -2.36%, -2.74%, 0.56% and 0.5%.
In the same order, the values of `CC(C)(C#N)c1ccc(N2C(=O)OCc3cnc4ccc(-c5cnc6ccccc6c5)cc4c32)cc1` are 4.95%, 2.48%, 2.65%, 2.93% and 4.4%.
For the molecule `O=c1[nH]cnc2c1ncn2[C@H]1CC[C@@H](CO)O1` [didanosine], the “inhibition” value (1 nM) is 0.07%; the “inhibition” value (8.33 nM) was -2.03%; the “inhibition” value (100 nM) was 2.16%; the “inhibition” value (833.33 nM) is 3.97%; the “inhibition” value (10000 nM) was -1.54%.
For `COc1ccc2c(O[C@@H]3C[C@H]4C(=O)N[C@]5(C(=O)NS(=O)(=O)C6CC6)C[C@H]5/C=C\CCCCN(C)C(=O)[C@@H]4C3)cc(-c3nc(C(C)C)cs3)nc2c1C` [simeprevir], in that order: -0.41%, 3.7%, 2.68%, -2.31% and 2.37%.
In the same order, the values of `CCCn1c(=O)c2[nH]cnc2n(-c2ccc(Cl)cc2)c1=O` [arofylline] are -3.55%, -1.13%, 0.16%, -6.97% and -3.81%.
In the same order, the values of `C[C@H](CCC(=O)O)[C@H]1CC[C@H]2[C@@H]3CC[C@@H]4C[C@H](O)CC[C@]4(C)[C@H]3CC[C@]12C` [lithocholic-acid] are -0.57%, 0.93%, -0.13%, 0.9% and -0.77%.
For `COc1ccc(OC)c2c(=S)c3ccccc3[nH]c12`, the “inhibition” value was 2.65% (1 nM); 4.64% (8.33 nM); 1.38% (100 nM); 1.44% (833.33 nM); 2.75% (10000 nM).
For `Cc1ncc(CN2CC=C(c3ccccc3)CC2)c(N)n1`, in that order: 0.67%, 0.52%, -0.09%, 0.15% and 0.43%.
